PubChem BioAssay AID493169 (National Center for Advancing Translational Sciences (NCATS), 2011)
Inconclusive results are not listed. Unmarked numbers belong to inactive results. Active and inactive are the calls of the source. Calls follow the shape of the dose curve; as a rule, active = well fitted inhibition curve with a large enough effect; inconclusive = small, poorly fitted or top-dose-only effect; inactive = flat fitted curve, though single readings scatter.

Assay: CHOP2 Reporter Counterscreen Assay for Inhibitors of Ubiquitin-specific Protease USP2a;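 also: activated enterokinase alone at 50 pM in a cell-free format rather than USP2a or CHOP2; nearly all actives have a fitted effect of over 55% in size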
Conditions: purified enterokinase, fluorogenic substrate, 485/531 nm; series mostly up to 38.3 µM; activity change, negative = inhibition: at the top concentration
Summary of the method: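 Cell-free counterscreen with pre-activated enterokinase alone (50 pM final) in 20mM Tris-HCl pH 8.0, 2mM CaCl2, 2mM beta-mercaptoethanol, 0.05% CHAPS; compound preincubation 30 min RT, reporter substrate 25nM final, fluorescence read after 10 min (Ex 485/Em 531).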
% is scaled to controls: 0 for no effect and ±100 for the full control effect; potency is read from the fitted curve at half-maximal effect.

SMILES | activity change, negative = inhibition [%] | Potency
Cc1ccc(C(=O)NCCCc2ccccc2)s1 | 2.08 | 
COc1ccc(/C=C\C(=O)O[C@@H]2C(O)C(O[C@@H]3OC(C)[C@H](O[C@@H]4OCC(O[C@H]5O[C@H](CO)[C@@H](O)C(O)C5O)C(O)C4O)C(O)C3O)[C@H](OC(=O)[C@]34CCC(C)(C)C[C@@H]3C3=CCC5[C@@]6(C)CC(O)C(O[C@@H]7OC(CO)C(O)[C@H](O)[C@H]7O)[C@@](C)(C(=O)O)C6CC[C@@]5(C)[C@]3(CO)CC4)O[C@H]2C)cc1 (stereo not given in full) | -14.4 | 
Cc1ccc(C(=O)O/N=C/c2c(C(F)(F)F)nn(C)c2Sc2ccc(Cl)cc2)cc1 | -0.861 | 
CCCCCCCCCCCCCCCCn1cc[n+](C)c1 |  | 10 µM (active)
COC(=O)c1ccc(NC(=O)CSC2=Nc3ccccc3C3CC=NN23)cc1 (stereo not given) | -1.25 | 
Cn1c2ccccc2c2nnc(SC3CCOC3=O)nc21 (stereo not given) | 3.41 | 
FC(F)Sc1ccc(NC(=S)NC2CCCCC2)cc1 | -0.892 | 
CCN1C(=O)CSc2ccc(C(=O)NC3CCCCC3)cc21 | 2.46 | 
CC(=O)Nc1ccc(Nc2cc(C)nc(Nc3ccc(NC(C)=O)cc3)n2)cc1 | -3.67 | 
CC(C)(C)C1CCC2(CC1)Nc1cccc3cccc(c13)N2 | -1.38 | 
N#Cc1cc(Sc2ccccn2)c(Sc2ccccn2)cc1C#N | 0.037 | 
CN1CCN(S(=O)(=O)c2ccc(N3CCN(S(=O)(=O)/C=C/c4ccccc4)CC3)nc2)CC1 | 0.276 | 
CC(C)OCCCNC(=O)CN1C(=O)CC(C)(C)S(=O)(=O)c2ccccc21 | -2.55 | 
O=C(Nc1cccc(S(=O)(=O)N2CCCC2)c1)c1cncc(Br)c1 | -5.75 | 
COc1ccc(S(=O)(=O)N(C)CC(=O)Nc2cccc(C(C)=O)c2)cc1Cl | -1.62 | 
COc1cc(C)c(S(=O)(=O)NCc2ccc3c(c2)OCO3)cc1C | 5.07 | 
Nn1c(Nc2ccccc2)nc2ccccc2c1=O | 6.66 | 
CCOc1ccc(C(=O)c2ccc(OCC)c(N)c2)cc1N | -1.26 | 
CCCCCCCCCS(=O)(=O)N/N=C/c1cccc([N+](=O)[O-])c1 | -2.63 | 
COc1ccc(C2CC(=O)N3CN(c4ccccc4F)CSC3=C2C#N)cc1OC (stereo not given) | -1.25 | 

SMILES | activity change, negative = inhibition [%] | Potency
COCCCNCCCOc1ccc(C)cc1Br | 6.77 | 
N#CCc1ccc(NC(=O)/C=C/c2ccc([N+](=O)[O-])o2)cc1 |  | 10 µM (active)
CCn1nc(C(=O)N[C@@H](CCSC)c2nc3ccccc3[nH]2)c2ccccc2c1=O | -2.42 | 
FC(F)(F)C1=Nc2cccc3cccc(c23)N1 | 2.43 | 
Cc1n[nH]c(C)c1S(=O)(=O)N1CCCC(C(=O)NC2CCCc3ccccc32)C1 (stereo not given) | 0.0618 | 
COc1ccc(NC(=S)NC(=O)/C=C/c2ccco2)cc1 | -2.95 | 
CC(=O)N1c2c(cc(Br)cc2S(=O)(=O)NCc2cccnc2)CC1C (stereo not given) | 2.91 | 
CC(=O)OCC(=O)Nc1ccc(Cl)cc1Cl | -2.04 | 
COc1ccc(O)c(-c2cc(-c3ccc(F)cc3)n[nH]2)c1 | -5.03 | 
Cc1ccc(C)n1NC(=O)c1ccccc1O | -12.6 | 
CCOC(=O)COc1ccccc1/C=N/O | 0.129 | 
CCN(C[C@H]1N[C@@](CC)(C(=O)OC)[C@H]2C(=O)N(Cc3ccccc3)C(=O)[C@@H]12)C(=O)Nc1ccc(C)cc1 | -3.12 | 
CC(C)C(=O)N=c1sc2cc(F)cc(F)c2n1C | -2 | 
COc1ccc(/C=C(\NC(=O)c2ccc(OC)c(OC)c2)C(=O)N2CCN(C)CC2)cc1 | -1.05 | 
CC(C)c1ccc(Nc2nnc(SCC(=O)c3nnc(-c4ccccc4)o3)s2)cc1 |  | 5.01 µM (active)
COC(=O)C1Sc2[nH]c(=O)sc2C(c2ccc(Cl)cc2)C1C(=O)OC (stereo not given) | -1.17 | 
O=C(c1ccc(CS(=O)(=O)c2ccc(Br)cc2)o1)N1CCCC1 | -2.08 | 
C#CCOCCOCCOCCNc1nc(N2CCN(C(=O)CCCCCCCCCCNC(=O)Cn3cc(CCCCCN)nn3)CC2)nc(N2CCN(C(=O)CCCCCCCCCCNC(=O)[C@H]([C@@H](C)CC)n3cc(CCCCCN)nn3)CC2)n1 |  | 5.62 µM (active)
Cc1ccc2c(c1)c1c3n2CCN(C(=O)Cn2c(-c4ccccc4)noc2=O)C3CCC1 (stereo not given) | 0.405 | 
Cc1cc(C)n2cc(CSc3nnnn3-c3ccccc3C)nc2n1 | 1.35 | 
